Compound activity (PubChem)
Hits are enriched below; roughly 7.3% of the tested compounds scored in any of these assays.
ELG1 genotox = induces genotoxicity in HEK293T cells with luciferase-tagged ELG1; HEK293T ELG1-luciferase reporter, luminescence, 16 h; Potency, µM (highest dose often 46 µM), inactives show at the top dose activity change, positive = activation, hits mostly activators; 330,000 compounds, 1.3% hits; AID 504466; note: % of control where 0% means no effect; nearly all actives have a fitted effect of over 60% in size
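HEK293T cells expressing luciferase-tagged ELG1 were exposed to compound or DMSO vehicle for 16 hr at 37 °C and 5% CO2. Luciferase activity was then measured with ONE-Glo after 30 min at room temperature.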
Rab9 promoter act = activates the Rab9 promoter; Huh7 Rab9 promoter-luciferase reporter, luminescence, 24 h; Potency, µM (highest dose often 9.22 µM), inactives show top-dose activation, negative = inhibition, hits mostly activators; 320,000 compounds, 2.8% hits; AID 485297; note: % of control where 0% means no effect; nearly all actives have a fitted effect of over 60% in size
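Huh7 cells stably carrying a Rab9 promoter-luciferase reporter, 1500 cells per well in OP-MEM I with 10% FBS, treated with compound 24 hours at 37C. Luciferase activity read by luminescence after 10 minutes with Amplite reagent.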
Luc counter = Kinase-Glo luciferase inhibition (counter-screen); Q27757; Kinase-Glo luciferase, ATP luminescence, 8 min; Potency, µM (top dose mostly 38.3 µM), inactives show at the top dose activity change, negative = inhibition, actives largely listed as inhibitors; 200,000 compounds, 0.28% hits; AID 1379; note: % is set by controls: 0 for no effect and ±100 for the full control effect; nearly all actives have a fitted effect of over 60% in size
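Recombinant Kinase-Glo luciferase, 10 uM ATP (linear range), luciferin; imidazole pH 7.2 / KCl / MgCl2 / Tween / BSA buffer; 8 min RT; luminescence.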
NPC1 promoter act = activators of NPC1 promoter. Huh7 NPC1 promoter luciferase reporter, 24 h. Potency, µM (highest dose often 9.22 µM), for inactives: at the highest dose activation, usual class: activators. 320,000 compounds, 2.4% hits. AID 485313; note: % of control where 0% means no effect; nearly all actives have a fitted effect of over 60% in size
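Readout is luciferase luminescence, reflecting NPC1 promoter activation in stably transfected Huh7 cells after 24 h compound exposure at 37 °C in reduced-serum medium with 10% FBS.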
SMN2 splice up = increases expression of the SMN2 splice variant; Potency, µM (titrated, usually from 46.1 µM), for inactives: top-dose activity change, positive = activation, hits mostly activators; HEK293 SMN2-luciferase splicing reporter, luminescence, 30-36 h; 210,000 compounds, 2.8% hits; AID 1458; note: % of control where 0% means no effect; nearly all actives have a fitted effect of over 55% in size
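qHTS luciferase splicing reporter: luminescence rises when SMN2 exon 7 is included in transfected HEK293 cells. Compound exposure lasted 30-36 h at 37C, with 4.5 mM final sodium butyrate as control, followed by a ONE-Glo read.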
FLuc modulator = firefly luciferase modulation, counter-screen for miR-21 project; P08659; purified FLuc, Km substrates, luminescence inhibition; Potency, µM (highest dose often 57.5 µM), without a hit: at the highest dose activity change, negative = inhibition, actives largely listed as inhibitors; 360,000 compounds, 6.9% hits; AID 588342;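 note: plate controls were vehicle for no effect and reference inhibitor for full effect; nearly all actives have a fitted effect of over 55% in size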
Target sequence (P08659 whole entry, looked up): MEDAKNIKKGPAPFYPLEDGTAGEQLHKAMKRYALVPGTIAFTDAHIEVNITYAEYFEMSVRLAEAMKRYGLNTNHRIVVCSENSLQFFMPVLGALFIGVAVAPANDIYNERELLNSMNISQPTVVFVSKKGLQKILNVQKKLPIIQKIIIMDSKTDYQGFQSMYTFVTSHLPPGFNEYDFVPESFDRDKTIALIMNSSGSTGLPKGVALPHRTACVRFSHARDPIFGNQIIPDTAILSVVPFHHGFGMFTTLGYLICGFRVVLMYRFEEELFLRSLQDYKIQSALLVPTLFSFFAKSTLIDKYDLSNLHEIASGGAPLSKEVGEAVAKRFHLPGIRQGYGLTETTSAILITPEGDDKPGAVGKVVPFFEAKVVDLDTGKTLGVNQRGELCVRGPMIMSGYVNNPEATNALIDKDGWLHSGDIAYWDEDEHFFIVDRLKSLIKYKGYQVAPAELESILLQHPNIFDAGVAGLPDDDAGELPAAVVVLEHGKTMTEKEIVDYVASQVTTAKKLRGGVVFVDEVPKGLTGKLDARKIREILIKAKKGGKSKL
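Purified P. pyralis luciferase (10nM final) with 10uM D-luciferin and 10uM ATP (Km levels) in 50mM Tris acetate pH 7.5, 10mM Mg acetate, 0.01% Tween-20, 0.05% BSA; qHTS 6-point titration, ~60 µM downward; luminescence read.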
* hit, by the source's call; ? = inconclusive; . = no result shown; [ ] = remark or other dose. Calls come from the whole dose curve; as a rule, active = well fitted curve in the direction sought with a large enough effect; inconclusive = small, poorly fitted or top-dose-only effect, or another doubt; inactive = no such curve, though single readings can be large; an effect the other way counts as inactive or inconclusive. Potency is the fitted concentration of half-maximal effect.

SMILES	ELG1 genotox	Rab9 promoter act	Luc counter	NPC1 promoter act	SMN2 splice up	FLuc modulator
O=C(Nc1ccc(NC(=O)c2ccc(Cl)cc2Cl)cc1)c1ccc2c(c1)OCO2	1%	0%	.	-3%	.	0%
CCc1c(C)nc2cc(-c3ccccc3)[nH]n2c1=O	?	?	.	3.2µM*	.	11µM*
O=C(Cc1cccs1)N/N=C/C(Br)=C/c1ccccc1	?	4µM*	-2%	3.2µM*	?	?
COc1cccc2cc(CC(=O)c3ccc(C)cc3C)c(=O)oc12	11%	?	.	?	.	11µM*
CCOc1ccc(OCC)c(Nc2cc(C)nc3ncnn23)c1	21µM*	-5%	2%	-9%	11µM*	-1%
COc1ccc(N2CCN(C(=O)c3cn(C4CCCCC4)c(=O)c4c3c3ccccc3n4C)CC2)cc1	.	.	.	.	0%	-1%
O=C(/C=C/c1ccccc1Cl)NC(=S)Nc1ccccc1C(=O)NC1CCCCC1	3%	?	-1%	13%	11%	17µM*
O=C1/C(=C\Nc2ccc(Cl)cc2)CCN1c1ncccn1	?	0.89µM*	-5%	2µM*	20µM*	4.8µM*
Cc1nn(C)cc1C(=O)NNC(=S)Nc1ccccc1	13%	?	1%	23%	?	-8%
Cc1oc(-c2ccccc2)cc1C(=O)Nc1ccc(N(C)C)cc1	0%	0%	-2%	0%	-30%	13µM*
CCOc1ccccc1CNC(=O)C1CCN(Cc2cc3ccccc3n2Cc2ccccc2)CC1	.	.	.	.	.	3%
O=C(NN=C1CCCC1)c1sc2ccccc2c1Cl	-4%	4%	2%	0%	-14%	?
CCc1ccc(C2CC(=O)Nc3c2c(=O)n(C)c2ncnn32)cc1 (stereo unspecified)	.	.	.	.	-14%	-7%
Nc1ncnc2c1ncn2[C@@H]1O[C@H](COP(=O)(O)OP(=O)(O)OP(=O)(O)OP(=O)(O)OC[C@@H]2O[C@H](n3cnc4c(N)ncnc43)[C@@H](O)[C@H]2O)[C@@H](O)[C@H]1O	.	-6%[46.1 µM]	.	0%[46.1 µM]	?	.
CCCCc1ccc(NC(=O)COCC)cc1	21µM*	25%	-1%	13%	22%	19µM*
O=C(Nc1sc2c(c1C(=O)O)CCC2)c1ccccc1Cl	-11%	-1%	.	0%	.	?
Cc1ccc(NC(=O)/C=C/c2ccco2)cc1F	.	.	.	.	.	5.4µM*
Cc1cc(F)ccc1-n1nnc(C(N)=O)c1C	.	.	.	.	3%	1%
Cc1nc(SCC(=O)Nc2ccc3c(c2)OCCO3)nc(C)c1C	13%	3%	5%	1%	?	-3%
CC(C)(C)c1ccc(/C=N/OCC(=O)NCc2ccc(F)cc2)cc1	-3%	0%	1%	-1%	-12%	30µM*
CCc1ccc(-n2nc(C)c3c(C)cc(=O)n(Cc4nc(-c5ccccc5)oc4C)c32)cc1	.	.	.	.	.	1%
CC(C)[C@@H](CC(=O)N[C@@H]1CCNC[C@H]1C(=O)N[C@H](CC(=O)N[C@@H](CCC(=O)O)CC(=O)O)Cc1c[nH]c2ccccc12)NC(=O)C[C@H](CO)NC(=O)[C@@H]1CNCC[C@H]1N	.	.	1%	.	10%	.
O=C(Nc1ccccn1)c1cc2ccccc2o1	?	0.56µM*	8.9µM*	?	0.71µM*	0.3µM*
C=CCC(C)(O)c1ccsc1 (stereo unspecified)	.	.	-1%	.	10%	.
Cc1ccn2c(NC(=O)c3cccs3)c(-c3ccccc3)nc2c1	2%	-2%	3%	1%	0%	?
SMILES	ELG1 genotox	Rab9 promoter act	Luc counter	NPC1 promoter act	SMN2 splice up	FLuc modulator
COc1ccc(/C=N/Nc2nc3ccccc3[nH]2)c(OC)c1OC	?	?	.	?	.	1.5µM*
CC(=O)N(C)c1ccc(NC(=S)NC(=O)/C=C/c2ccco2)cc1	1%[9.26 µM]	-1%	.	1%	.	?
COC(=O)c1sccc1NC(=O)Nc1ccc(C)c(C)c1	2.3µM*	?	.	2%	.	0.48µM*
O=C(NCCN1CCOCC1)c1cc(-c2ccc(F)cc2)on1	10%	19%	0%	12%	-22%	-1%
CCC(Oc1ccccc1)C(=O)Nc1cc(-c2ccccc2OC)nn1-c1ccccc1 (stereo unspecified)	.	.	.	.	.	1%
Cc1cccc(-c2nc(S(=O)(=O)c3ccccc3)c(N3CCN(c4ccccc4)CC3)o2)c1	.	.	.	.	-3%	-1%
COC(=O)c1c(NC(=S)NN2CCOCC2)sc2c1CCCC2	-4%	-3%	.	-2%	.	15µM*
CCOc1ccc2nc(N3CCCCCC3)sc2c1	?	1µM*	-4%	1.1µM*	7.9µM*	1.1µM*
CCCS(=O)(=O)NCc1cn2cccc(C)c2n1	4%	1%	1%	-4%	20%	-1%
COc1cccc(/C=C2\SC(N3CCCC(C)C3)=NC2=O)c1OC (stereo unspecified)	?	?	.	?	.	5.4µM*
Cc1cc(NC(=O)Nc2csc3c2CCCC3)ccc1Br	.	.	.	.	-1%	?
CCc1nnc(NC(=O)c2ccc3ncsc3c2)s1	?	?	.	?	.	24µM*
COc1ccc(Cc2nnc(-c3ccccc3)o2)cc1	.	?	1%	17%	-13%	?
Cc1oc2ncn(CC(C)C)c(=O)c2c1C(=O)NCCc1ccc(Cl)cc1	.	.	.	.	.	0%
Cc1ccc(NC(=O)Cc2nc(CSc3nnc(-c4ccc5c(c4)OCO5)o3)cs2)cc1	4%	?	0%	?	1%	8.5µM*
COc1ccc(NC(=O)c2scc(S(=O)(=O)C(C)C)c2N)cc1	?	1.1µM*	.	2.5µM*	.	6µM*
